The text below walks through data of PubChem BioAssay (NCATS).

Several values for one entry are separate records, joined by “and”; a condition that tells them apart may be missing. Equal values may be shown once. Records with an inconclusive call do not appear. Activity calls are given as the source filed them. Unless noted, the call rests on the fitted dose curve; in most records, active means well fitted curve in the direction sought with a large enough effect; inconclusive means small, poorly fitted or top-dose-only effect, or another doubt; inactive means no such curve, though single readings can be large; an effect the other way counts as inactive or inconclusive.

Assay [1] concerns the target Flap endonuclease 1 (Homo sapiens) (UniProt P39748). The assay can be described thus: qHTS Validation Assay for the Inhibitors of Human Flap endonuclease 1 (FEN1) (AID 488816). Further: potency means the concentration at half of the fitted maximal effect. In short, it runs like this:
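Steps: add FEN1 (10 nM reagent) or buffer only; pin compounds; hold 15 min at room temperature; start with substrate, 50 nM final; read at 0 and 15 min; correct, normalize and fit a four-parameter Hill curve.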
In general terms: Quantitative high-throughput screening tests each substance at several concentrations.

For assay [2], the target named is M-phase phosphoprotein 8 (Homo sapiens) (UniProt Q99549). The assay can be described thus: qHTS Validation Assay for Inhibitors for MPP8 Chromodomain Interactions with Methylated Histone Tails (AID 488949). Further: nearly all actives have a fitted effect of over 55% in size. Further: potency means the concentration at half of the fitted maximal effect. The essentials:
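50 nM MPP8 + 50 nM b-H3K9me3 peptide, PBS pH 7.4/0.01% Tween-20, 30 min RT; + cpd 30 min RT; + AlphaScreen donor/Ni-chelate acceptor beads 10 ug/mL final, 30 min dark; luminescence read.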

In assay [3] the target is Chromobox protein homolog 1 (Homo sapiens) (UniProt P83916). The assay is described as follows: qHTS Validation Assay for Inhibitors of HP1-beta Chromodomain Interactions with Methylated Histone Tails (AID 488953). Further: nearly all actives have a fitted effect of over 50% in size. Further: potency means the concentration at half of the fitted maximal effect. In short, it runs like this:
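AlphaScreen proximity signal from streptavidin donor and nickel chelate acceptor beads (final 10 ug/mL) after 30 min dark incubation. Compounds had 30 min at room temperature with preformed complex of 50 nM HP1-beta and 50 nM b-H3(1-18)K9me3 in PBS pH 7.4 with 0.01% Tween-20.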

Assay [4] addresses Methanococcus maripaludis chaperonin (MmCpn) (UniProt Q6LX38). The assay is described as follows: High-Throughput Screening for Modulators of Cytosolic Chaperonin Activity: MmCpn Primary Screen (AID 488978).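 Further: 50 nM MmCpn enzyme hydrolysing 30 µM ATP at 37 °C; 0% is about no effect.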 The essentials: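 Steps: chaperonin 50 nM final; add compound, 5 min RT; start with ATP, 30 uM final; hold 10 min at 37C; add ADP Transcreener HTRF reagent, 5 min; read ex 320, em 590 and 665 nm.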

Assay [5] has as its target D(1A) dopamine receptor (Homo sapiens) (UniProt P21728). The assay is described as follows: HTS Assay for Allosteric Agonists of the Human D1 Dopamine Receptor: Primary Screen for Agonists (AID 488981). Further: potency means the concentration at half of the fitted maximal effect. On activation: 0% is about no effect. In short, it runs like this: (§1)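 Tetracycline-induced HEK293 T-REx cells force-coupled to calcium signalling were incubated overnight at 30 C and dye-loaded at room temperature. Calcium flux over 180 s after compound addition flagged agonists; a further 180 s read after EC20 dopamine flagged potentiators.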

The target is the same in assay [6]. The assay is described as follows: HTS Assay for Allosteric Agonists of the Human D1 Dopamine Receptor: Primary Screen for Antagonists (AID 488983).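 Further: calcium flux response to an EC80 dopamine challenge measured with no-wash dye; on the % scale 0 is the no-effect control and ±100 the full control effect; nearly all actives have a fitted effect of over 65% in size.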 The essentials: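 Calcium-flux read-out in inducible HEK293 T-REx cells expressing D1, dye-loaded 30–90 min at room temperature. Kinetic reads: 180 s after compound (agonist phase), then 180 s after an EC80 dopamine challenge.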

Assay [7] in a line: Validation screen for small molecules that induce genotoxicity in human embryonic kidney (HEK293T) cells expressing luciferase-tagged ELG1 (AID 493106). Further: 0% is about no effect. In short, it runs like this: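 ELG1-luciferase reporter readout (ONE-Glo, 30 min, room temperature) after 16 hr compound treatment at 37 °C of HEK293T cells at 2,000 per well. Rising luminescence flags genotoxic stress.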
The target in assay [8] is ATPase family AAA domain-containing protein 5 (Homo sapiens) (UniProt Q96QE3). The assay is described as follows: Validation screen for small molecules that inhibit ELG1-dependent DNA repair in human embryonic kidney (HEK293T) cells expressing luciferase-tagged ELG1 (AID 493107).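 Further: series mostly up to about 46 µM; on the % scale 0 is the no-effect control and ±100 the full control effect; inhibitors lower the ELG1-luciferase luminescence signal; nearly all actives have a fitted effect of over 70% in size.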 In short, it runs like this:
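Luciferase read-out, ONE-Glo, 30 min at room temperature, follows 16 h co-exposure at 37 C of compound and the DNA-damaging agent 5-fluorouridine. Cells: HEK293T with ELG1-luciferase fusion, 2,000 per well, DMSO as vehicle.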

Assay [9] in a line: Nrf2 qHTS screen for inhibitors: Validation (AID 493153; active means well fitted inhibition curve with a large enough effect in the main read-out, with a control signal flat, not every such curve was filed as active). The note with it: Potency: luciferase luminescence; viability change: measured here: cytotoxicity max response. In short, it runs like this:
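Concentration-response on A549 ARE_Fluc reporter cells exposed 18-24 h at 37 C, 5% CO2. Cytotoxicity read first by CellTiter-Fluor fluorescence (Ex 405/Em 525), then Nrf2 inhibition by BugLite luminescence after 15 min.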

The nature of assay [10]: qHTS for Inhibitors of Cell Surface uPA Generation: Validation Assay (AID 493164).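 Further: RAW 264.7 macrophage cells exposed to compound for 18 h; 0% is about no effect.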 The essentials:
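ATP-Lite luminescence read-out: ATP remains high when uPA activity-dependent LF translocation into the cytoplasm is blocked. RAW 264.7 cells, 18 h compound exposure at 37 C; 7-point titration, 2.45 nM to 38.3 uM final.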

Assay [11] concerns the target D(1A) dopamine receptor (Homo sapiens) (UniProt P21728). The assay is described as follows: HTS Assay for Allosteric Agonists of the Human D1 Dopamine Receptor: Primary Screen for Potentiators (AID 488982). Further: 0% is about no effect. In short, it runs like this:
as §1

Assay [12] deals with ATP-dependent 6-phosphofructokinase (Trypanosoma brucei brucei) (UniProt O15648). The assay can be described thus: qHTS Assay to Find Inhibitors of T. brucei phosphofructokinase: hit validation (AID 492961).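 Further: luminescence reports ADP formed as PFK phosphorylates fructose-6-phosphate with ATP; series mostly up to about 51 µM; on the % scale 0 is the no-effect control and ±100 the full control effect.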 In short, it runs like this:
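Reaction: 0.1 M triethanolamine pH 8.0, 5 mM MgCl2, F6P 0.5 mM, ATP 0.1 mM, PFK 1.25 nM, 45 min RT. Read-out: ADP-Glo luminescence. Analysis: concentration-response fits, classed by r2 and efficacy.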

The target in assay [13] is Transient receptor potential cation channel subfamily V member 1 (Homo sapiens) (UniProt Q8NER1). The assay can be described thus: HTS Assay for Compounds that Act as Enhancers of the Vanilloid Receptor 1 (AID 488979). Further: 0% is about no effect. In short, it runs like this:
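TRPV1-expressing cells loaded with Fluo-8 calcium dye; compounds added and calcium influx read kinetically for 3 min (agonist phase), then capsaicin at EC20 added and read 2 min more for enhancement. Fluorescence ex 480/em 520 nm.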

Assay [14] addresses Thyrotropin-releasing hormone receptor (Homo sapiens) (UniProt P34981). The assay can be described thus: qHTS for Small Molecule Agonists and Allosteric Enhancers of Human TRH Receptor: Validation Screen for Agonists (AID 493127;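 active means calcium activation more than 3 SD above the typical response in the agonist read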;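 further: intracellular calcium rise by fluo-8 fluorescence before TRH EC20 addition; 0% is about no effect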). The following applies: TRH receptor agonist cell assay; at 2 µM; stronger effect = higher value. The essentials:
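Compound-evoked intracellular calcium release in fluo-8-loaded TRHR cells, read kinetically on FDSS (Ex 480/Em 530, 1 s/cycle) after 23 nL pintool transfer. Agonist phase preceded 10 nM TRH EC20 addition.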

Assay [15] can be described thus: Validation screen for small molecules that induce DNA re-replication in SW480 colon adenocarcinoma cells (AID 504364). Further: potency means the concentration at half of the fitted maximal effect. The essentials: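 Image-based DNA content read-out: Hoechst stain 40 min, total nuclear fluorescence intensity (ex 405 nm, em 500-530 nm) after 48 h compound exposure of 250 SW480 cells/well at 37 C, 5% CO2, versus DMSO vehicle.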
Assay [16] addresses Thyrotropin receptor (Homo sapiens) (UniProt P16473). The assay is described as follows: qHTS Assay for Antagonists of the Thyroid Stimulating Hormone Receptor (AID 488980). Further: series mostly up to about 58 µM; 0% is about no effect. The essentials: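 Readout is cAMP by HTRF competition between cellular cAMP and cAMP-d2 for a cryptate-labelled antibody. Antagonism was assessed in TSHR-transfected HEK293 cells stimulated with 4 nM TSH (EC80, final) in the presence of RO 20-1724.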

The target of assay [17] is Galactokinase (Homo sapiens) (UniProt P51570). The assay is described as follows: qHTS Validation Assay for Inhibitors of Human Galactokinase (GALK) (AID 493189). Further: 0% is about no effect. The essentials:
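5 nM GALK / 100 uM galactose / 35 uM ATP, 20 mM HEPES pH8.0, 5 mM MgCl2, 60 mM NaCl, 1 mM DTT, 0.01% BSA (final). RT 1 h; Kinase-Glo Plus luminescence.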

Assay [18] has as its target Thioredoxin reductase 1, cytoplasmic (Rattus norvegicus) (UniProt O89049). The assay can be described thus: qHTS Assay for Inhibitors of Mammalian Selenoprotein Thioredoxin Reductase 1 (TrxR1) (AID 488773).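 Further: drop in NADPH fluorescence over an 8 min run after selenite addition; series mostly up to about 57 µM; on the % scale 0 is the no-effect control and ±100 the full control effect; nearly all actives have a fitted effect of over 40% in size.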 The note with it: Potency: inhibition. In short, it runs like this: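 Inhibition is scored from the loss of NADPH fluorescence between first and last reads of an 8-min kinetic run. Selenite (400 uM) was the substrate, added after 15 min compound preincubation at room temperature.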

Sequence of Chromobox protein homolog 1 (Homo sapiens) (P83916 whole entry, looked up): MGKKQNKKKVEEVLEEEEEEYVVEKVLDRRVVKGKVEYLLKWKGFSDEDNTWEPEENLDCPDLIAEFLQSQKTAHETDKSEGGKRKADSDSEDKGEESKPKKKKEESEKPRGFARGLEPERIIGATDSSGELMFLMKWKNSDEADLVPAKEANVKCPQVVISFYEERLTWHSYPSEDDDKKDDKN
Sequence of Thyrotropin-releasing hormone receptor (Homo sapiens) (P34981 whole entry, looked up): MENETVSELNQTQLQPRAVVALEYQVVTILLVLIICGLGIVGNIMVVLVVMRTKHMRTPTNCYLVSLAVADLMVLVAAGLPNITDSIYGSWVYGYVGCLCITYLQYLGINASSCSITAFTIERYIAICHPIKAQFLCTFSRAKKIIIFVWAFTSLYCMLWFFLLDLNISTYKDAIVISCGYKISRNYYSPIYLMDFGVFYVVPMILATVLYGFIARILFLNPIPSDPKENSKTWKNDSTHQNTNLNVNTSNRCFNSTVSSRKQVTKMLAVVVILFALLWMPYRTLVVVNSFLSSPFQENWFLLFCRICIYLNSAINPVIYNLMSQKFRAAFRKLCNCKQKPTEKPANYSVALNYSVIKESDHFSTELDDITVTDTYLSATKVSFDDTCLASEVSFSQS
Sequence of D(1A) dopamine receptor (Homo sapiens) (P21728 whole entry, looked up): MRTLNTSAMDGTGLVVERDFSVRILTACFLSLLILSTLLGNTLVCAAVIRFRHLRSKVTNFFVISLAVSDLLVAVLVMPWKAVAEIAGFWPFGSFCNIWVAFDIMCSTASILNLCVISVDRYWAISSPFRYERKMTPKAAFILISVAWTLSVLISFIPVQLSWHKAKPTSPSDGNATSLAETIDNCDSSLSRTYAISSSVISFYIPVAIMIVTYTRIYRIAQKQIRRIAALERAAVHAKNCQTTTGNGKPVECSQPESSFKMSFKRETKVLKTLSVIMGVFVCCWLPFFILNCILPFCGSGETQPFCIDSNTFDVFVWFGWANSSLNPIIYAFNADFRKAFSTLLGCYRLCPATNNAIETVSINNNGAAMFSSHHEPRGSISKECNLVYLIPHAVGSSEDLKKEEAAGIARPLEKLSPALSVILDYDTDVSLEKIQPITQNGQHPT
Sequence of Thyrotropin receptor (Homo sapiens) (P16473 whole entry, looked up): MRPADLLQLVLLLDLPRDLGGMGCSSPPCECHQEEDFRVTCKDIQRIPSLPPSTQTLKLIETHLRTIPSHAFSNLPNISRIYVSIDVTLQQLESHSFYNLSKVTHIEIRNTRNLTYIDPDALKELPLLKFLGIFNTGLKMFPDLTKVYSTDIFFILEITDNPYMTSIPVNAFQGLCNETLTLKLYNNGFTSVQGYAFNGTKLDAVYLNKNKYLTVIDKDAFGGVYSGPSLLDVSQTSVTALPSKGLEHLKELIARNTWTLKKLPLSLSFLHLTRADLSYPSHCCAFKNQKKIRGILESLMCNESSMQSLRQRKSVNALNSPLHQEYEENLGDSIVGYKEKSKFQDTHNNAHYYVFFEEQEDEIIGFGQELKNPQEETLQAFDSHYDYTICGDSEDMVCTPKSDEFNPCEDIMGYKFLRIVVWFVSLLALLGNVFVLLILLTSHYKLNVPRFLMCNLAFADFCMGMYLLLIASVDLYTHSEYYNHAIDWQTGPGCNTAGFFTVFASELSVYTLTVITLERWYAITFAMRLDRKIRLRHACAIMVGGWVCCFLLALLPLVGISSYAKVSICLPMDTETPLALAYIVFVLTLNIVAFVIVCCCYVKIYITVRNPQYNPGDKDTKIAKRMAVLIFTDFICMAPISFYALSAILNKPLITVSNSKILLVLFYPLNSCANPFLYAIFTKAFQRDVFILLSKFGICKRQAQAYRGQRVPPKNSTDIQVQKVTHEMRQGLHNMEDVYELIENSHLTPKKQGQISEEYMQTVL
Sequence of ATPase family AAA domain-containing protein 5 (Homo sapiens) (Q96QE3 whole entry, looked up, the tested form may be a part): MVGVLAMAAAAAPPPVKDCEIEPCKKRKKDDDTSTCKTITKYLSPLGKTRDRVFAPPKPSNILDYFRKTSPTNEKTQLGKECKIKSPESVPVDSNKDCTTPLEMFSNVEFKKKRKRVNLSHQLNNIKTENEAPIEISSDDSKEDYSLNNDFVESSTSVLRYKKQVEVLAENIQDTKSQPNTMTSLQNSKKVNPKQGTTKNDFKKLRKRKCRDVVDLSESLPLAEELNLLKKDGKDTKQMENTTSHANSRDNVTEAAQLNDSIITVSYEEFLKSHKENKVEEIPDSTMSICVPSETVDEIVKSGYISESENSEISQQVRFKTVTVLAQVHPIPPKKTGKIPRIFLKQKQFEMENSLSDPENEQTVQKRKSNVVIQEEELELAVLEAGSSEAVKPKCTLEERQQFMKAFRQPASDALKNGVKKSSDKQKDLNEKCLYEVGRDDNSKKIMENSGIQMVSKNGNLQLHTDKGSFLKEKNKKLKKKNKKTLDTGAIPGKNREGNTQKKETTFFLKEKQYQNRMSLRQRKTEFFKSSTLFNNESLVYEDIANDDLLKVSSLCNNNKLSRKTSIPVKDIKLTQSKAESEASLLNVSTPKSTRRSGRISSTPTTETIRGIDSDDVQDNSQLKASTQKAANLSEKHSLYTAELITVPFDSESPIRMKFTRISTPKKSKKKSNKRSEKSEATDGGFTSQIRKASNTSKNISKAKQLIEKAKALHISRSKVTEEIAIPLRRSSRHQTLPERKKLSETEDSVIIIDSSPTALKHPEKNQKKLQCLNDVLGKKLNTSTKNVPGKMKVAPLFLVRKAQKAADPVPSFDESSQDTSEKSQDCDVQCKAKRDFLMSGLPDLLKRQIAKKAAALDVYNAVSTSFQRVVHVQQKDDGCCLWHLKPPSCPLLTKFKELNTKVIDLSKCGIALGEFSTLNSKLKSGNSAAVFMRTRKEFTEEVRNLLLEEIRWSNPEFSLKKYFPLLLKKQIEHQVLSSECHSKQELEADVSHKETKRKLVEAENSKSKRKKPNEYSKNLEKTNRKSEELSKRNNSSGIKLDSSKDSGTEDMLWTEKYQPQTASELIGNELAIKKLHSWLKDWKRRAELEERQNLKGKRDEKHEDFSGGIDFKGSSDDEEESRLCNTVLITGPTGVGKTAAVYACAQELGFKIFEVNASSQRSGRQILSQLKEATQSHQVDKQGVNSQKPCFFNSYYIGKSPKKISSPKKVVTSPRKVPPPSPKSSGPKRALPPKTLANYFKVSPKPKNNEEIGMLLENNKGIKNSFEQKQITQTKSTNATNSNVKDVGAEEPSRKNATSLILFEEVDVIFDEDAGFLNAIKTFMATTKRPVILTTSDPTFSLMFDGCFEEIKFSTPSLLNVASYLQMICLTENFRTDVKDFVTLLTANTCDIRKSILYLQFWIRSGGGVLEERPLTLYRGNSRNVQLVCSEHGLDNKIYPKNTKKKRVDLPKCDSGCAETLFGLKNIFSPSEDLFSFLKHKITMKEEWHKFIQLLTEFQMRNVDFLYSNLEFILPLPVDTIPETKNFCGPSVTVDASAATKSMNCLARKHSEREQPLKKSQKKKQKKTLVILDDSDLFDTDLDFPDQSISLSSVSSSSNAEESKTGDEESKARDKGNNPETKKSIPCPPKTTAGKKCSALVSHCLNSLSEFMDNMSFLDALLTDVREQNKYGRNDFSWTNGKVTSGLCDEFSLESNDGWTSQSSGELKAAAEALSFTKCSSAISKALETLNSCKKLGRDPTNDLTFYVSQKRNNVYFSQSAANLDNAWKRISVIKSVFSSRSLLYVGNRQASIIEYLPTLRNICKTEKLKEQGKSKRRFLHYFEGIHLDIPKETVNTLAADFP
Sequence of Flap endonuclease 1 (Homo sapiens) (P39748 whole entry, looked up): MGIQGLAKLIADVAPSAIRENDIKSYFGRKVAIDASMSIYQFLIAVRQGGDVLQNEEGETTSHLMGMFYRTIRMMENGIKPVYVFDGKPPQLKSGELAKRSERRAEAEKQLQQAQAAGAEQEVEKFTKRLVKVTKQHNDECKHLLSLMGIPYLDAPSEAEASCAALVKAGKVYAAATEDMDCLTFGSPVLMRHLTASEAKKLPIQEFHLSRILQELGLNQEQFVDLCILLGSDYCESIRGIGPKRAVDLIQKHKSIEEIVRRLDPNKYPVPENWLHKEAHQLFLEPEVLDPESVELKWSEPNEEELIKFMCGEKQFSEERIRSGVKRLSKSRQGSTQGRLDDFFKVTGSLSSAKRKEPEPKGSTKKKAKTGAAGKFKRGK
Sequence of M-phase phosphoprotein 8 (Homo sapiens) (Q99549 whole entry, looked up): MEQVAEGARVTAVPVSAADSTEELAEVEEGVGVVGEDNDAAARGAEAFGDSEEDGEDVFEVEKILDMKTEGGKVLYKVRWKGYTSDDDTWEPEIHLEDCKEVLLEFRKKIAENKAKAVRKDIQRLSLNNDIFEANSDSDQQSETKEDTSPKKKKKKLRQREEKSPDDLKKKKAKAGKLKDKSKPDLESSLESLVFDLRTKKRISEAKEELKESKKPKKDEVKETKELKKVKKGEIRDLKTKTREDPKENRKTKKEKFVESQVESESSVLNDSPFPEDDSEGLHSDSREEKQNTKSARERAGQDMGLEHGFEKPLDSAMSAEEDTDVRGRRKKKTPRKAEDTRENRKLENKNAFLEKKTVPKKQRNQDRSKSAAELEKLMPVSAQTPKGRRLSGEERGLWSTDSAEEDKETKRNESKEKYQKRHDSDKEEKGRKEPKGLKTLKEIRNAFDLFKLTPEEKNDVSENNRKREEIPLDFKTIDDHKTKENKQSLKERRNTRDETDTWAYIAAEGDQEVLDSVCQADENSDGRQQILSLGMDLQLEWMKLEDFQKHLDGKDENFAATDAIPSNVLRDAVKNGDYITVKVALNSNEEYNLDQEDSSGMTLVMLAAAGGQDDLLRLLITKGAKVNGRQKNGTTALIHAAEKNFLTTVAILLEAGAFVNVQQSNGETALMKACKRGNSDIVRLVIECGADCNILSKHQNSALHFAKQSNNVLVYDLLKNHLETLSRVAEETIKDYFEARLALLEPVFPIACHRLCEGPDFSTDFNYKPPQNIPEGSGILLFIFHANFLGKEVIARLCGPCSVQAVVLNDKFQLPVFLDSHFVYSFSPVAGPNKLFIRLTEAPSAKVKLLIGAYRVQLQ

Consider `NCC1OC(O[C@H]2[C@H](O)[C@@H](OC3C(O)C(N)CC(N)C3OC3OC(CO)C(O)C(O)C3N)O[C@@H]2CO)C(N)C(O)C1O` (stereo partly specified), for which the Potency entry in [1], in assay [2], in assay [3], in [5], in assay [6] and in assay [7] was “inactive” throughout. For the same compound, the Potency result in assay [8] and in assay [9] was “inactive” each time. Besides, the call in [4] and in [10] was inactive. For the same compound, in assay [9], the viability change amounted to 1.58%.
On to `CO/N=C(\C(=O)N[C@@H]1C(=O)N2C(C(=O)O)=C(COC(C)=O)CS[C@H]12)c1csc(N)n1`, for which the Potency result in assay [1], in assay [2], in assay [5], in assay [11], in [6] and in assay [7] was “inactive” each time. For the same compound, the Potency result in assay [8] and in assay [9] was “inactive” each time. In addition, the Potency in [3] is 50.1 µM (active). In addition, the outcome in [4] and in assay [10] was inactive. Further, in assay [9], the viability change is -5.9%.
Take `COC(=O)C1=C(C)NC(C)=C(C(=O)OCC(C)C)C1c1ccccc1[N+](=O)[O-]` (stereo unspecified): in assay [12], the outcome was inactive.
For the compound `Nc1ccn([C@@H]2O[C@H](CO)[C@@H](O)[C@@H]2O)c(=O)n1`, the Potency entry in assay [2] and in assay [15] was “inactive” in each case. The result in assay [13] was inactive. Besides, the activation in assay [14] is -0.125% (inactive).
For the compound `N#C/C(=C\c1ccc(O)c(O)c1)C(=O)NCc1ccccc1`, the Potency entry in assay [1], in assay [5], in [6], in assay [7], in [8] and in assay [9] was “inactive” throughout. Also, in assay [15], the Potency result is “inactive”. For the same compound, the Potency in assay [3] is 10 µM (active). Besides, the result in assay [13], in assay [16] and in [10] was inactive. Besides, the activation in assay [14] is 1.31% (inactive). For the same compound, the viability change in assay [9] was -19.8%.
As for `CCCCCCCCCCCCCCCCCC(=O)OC(CC(=O)O)C[N+](C)(C)C` (stereo unspecified), the Potency result in assay [1], in assay [2], in assay [3], in assay [11], in assay [7] and in [8] was “inactive” throughout. Moreover, the Potency result in assay [17] is “inactive”. The result in [4], in [13], in assay [16] and in assay [10] was inactive. For the same compound, the Potency in assay [5] is 11.2 µM (active); in assay [15] it was 11.6 µM (active). Further, the activation in [14] is -0.5% (inactive).
Consider `O=c1[nH]c2cc(C(F)(F)F)ccc2n1-c1cc(C(F)(F)F)ccc1O`, for which the Potency entry in [18], in [1], in assay [2], in assay [11], in assay [7] and in assay [8] was “inactive” in each case. The Potency entry in assay [9], in [17] and in assay [15] was “inactive” each time. The outcome in [13], in assay [16] and in assay [10] was inactive. Further, the activation in [14] is 1.88% (inactive). For the same compound, the viability change in assay [9] is -2.14%.
On to `CN(C)C(N)=NCCC[C@H](N)C(=O)O`, for which the Potency entry in assay [1], in assay [2], in assay [3], in assay [5], in [11] and in assay [6] was “inactive” each time. In addition, the Potency entry in assay [7], in assay [8], in assay [9], in assay [17] and in assay [15] was “inactive” in each case. Moreover, the compound was classed as inactive in assay [4], in assay [13], in assay [16] and in assay [10]. The activation in [14] is 0.188% (inactive). Besides, the viability change in assay [9] was -5.79%.
Turning to `O=C(Nc1cccc(C(=O)Nc2ccc(S(=O)(=O)O)c3cc(S(=O)(=O)O)cc(S(=O)(=O)O)c23)c1)Nc1cccc(C(=O)Nc2ccc(S(=O)(=O)O)c3cc(S(=O)(=O)O)cc(S(=O)(=O)O)c23)c1`, the Potency is 1.89 µM (active) in assay [1]; 31.6 µM (active) and 9.47 µM (active) in assay [2]; 20 µM (active) in assay [3]. For the same compound, the call in assay [4], in assay [13], in [16] and in [10] was inactive. The Potency entry in [5], in assay [7], in assay [8], in assay [9], in assay [17] and in [15] was “inactive” throughout. In [14], the activation was 0.875% (inactive). Moreover, in assay [9], the viability change is -3.71%.
